This passage reports growth results from PubChem BioAssay (NCI).

Compounds without any hit were thinned out: in the full panel of roughly 83,000, 20% have a hit.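 Treatment: one concentration, 48 hours, 96-well format. Scoring: percent growth, with anything below 10 considered active.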 Unmarked numbers belong to inactive results. The source made the active and inactive calls.

Holding throughout (experiment): NCI-60 one-dose screen, 48 h (100 = growth as untreated, 0 = no growth, -100 = all killed)
Holding throughout (settings): 10 µM unless noted

In assay [1] the test system is SN12C renal.
Assay [2] deals with UO-31 renal.
The subject of assay [3] is TK-10 renal.
Assay [4] has as its system ACHN renal.
For assay [5], the system named is CAKI-1 renal.
Assay [6] has as its system A498 renal.
Assay [7] relates to CCRF-CEM leukemia.
The test system of assay [8] is EKVX NSCLC.
Assay [9] relates to MOLT-4 leukemia.
Assay [10] concerns SR leukemia.

Take `CN(C)c1nc(N)nc(Cn2c(-c3nonc3N)nc3ccccc32)n1`: the growth in assay [1] was 95.3%; in [2], 65.2%; in assay [3] it was 107%; in assay [4], 88.3%; in [5] it was 77.9%; in assay [6] it was 82.5%. In addition, the growth in [7] was 78.9%.
In the case of `CC1CC(C)/C(=N/NC(N)=O)C(C(O)CC2CCC(=O)NC2=O)C1` (stereo not given), the growth in assay [8] is 33.6%; in [1] it was 18.9%; in assay [2] it was 15.9%; in assay [3], 53.9%; in assay [5], 35.5%; in assay [7], 15.6%. The growth was 23% in assay [9] and 48.5% in assay [10].
As to `CC/C=C\C=C/C(=O)N/C=C/CC1Cc2cccc(O)c2C(=O)O1` (stereo not given), the growth in assay [8] was 88.8%; in assay [1], 101%; in assay [3], 109%; in assay [4], 145%; in assay [5], 69.5%; in assay [6], 47.9%. Besides, the growth was 47.5% in assay [9] and -67.6% (active) in [10].
Regarding `CC(=O)Oc1ccc(C2OC(c3ccc4ccccc4c3OC(C)=O)=NN2C(C)=O)c(OC(C)=O)c1` (stereo not given), the growth is 21.8% in [1]; 7.69% (active) in [2]; 34.4% in [3]; 21.2% in assay [4]; 18.7% in assay [5]; 35% in [6]. For the same compound, the growth in assay [7] was 7.23% (active); in assay [9], 2.64% (active).
As for `O=C(/C(=N/O)S(=O)(=O)c1ccccc1)c1cccs1`, the growth in assay [1] is 101%; in assay [2], 96.8%; in [3] it was 89.5%; in [4] it was 112%; in assay [5], 103%; in assay [6] it was 103%. Moreover, the growth in [7] was 98.5%; in assay [9] it was 104%.
Consider `O=C(Nc1cccc(C(F)(F)F)c1)Nc1ccc(OCc2nnc(-c3ccc(Cl)cc3)o2)c(F)c1`, for which the growth in assay [1] is 77.3%; in assay [2], 73.9%; in [3] it was 81.3%; in assay [4], 51.2%; in assay [5], 80.1%; in [6], 79%. Further, the growth in assay [7] was 60.8%; in assay [9], 66.7%; in assay [10] it was 66.3%.
For the compound `Cc1cc(NCCCNc2ccnc3cc(Cl)ccc23)nc(N2CCN(C)CC2)n1`, the growth is 77.6% in assay [1]; 58.6% in assay [2]; 133% in assay [3]; 45.7% in [4]; 57% in [5]; 82.4% in [6]. In addition, the growth in assay [7] was 26.1%; in assay [9], 21.2%.
`Cc1ccc2c(c1)C(=O)/C(=C/c1ncc([N+](=O)[O-])n1C)O2`: the growth was -15.3% (active) in [1]; -39.7% (active) in [2]; -29.8% (active) in [3]; 5.3% (active) in assay [4]; -32.1% (active) in assay [5]; 76.4% in assay [6]. In addition, the growth was 0.686% (active) in assay [7] and -2.13% (active) in assay [9].
For `O=C1OCCCCCCCCCC#Cc2ccccc21`, the growth in assay [8] is 115%; in assay [1], 113%; in assay [3], 122%; in assay [4] it was 145%; in [5], 97.1%; in assay [6], 98.3%. Besides, the growth in assay [9] is 85.7%; in assay [10], 87.4%.
`N#CCNc1ccccc1N`: the growth is 89.6% in assay [8]; 104% in [1]; 65.1% in assay [2]; 104% in [3]; 85.1% in [9]; 116% in assay [10].
As to `CCCCCCCCCCCCCCCCN=C(CC(=O)O)C(=O)O`, the growth was 113% in [8]; 89.8% in assay [2]; 83.9% in assay [3]; 105% in assay [4]; 104% in assay [5]; 86.1% in [7]. Further, in assay [9], the growth is 79.4%.
For `OC(c1cc(C(F)(F)F)nc2c(C(F)(F)F)cccc12)C1CCCCN1` (stereo not given), the growth was 76.4% in assay [8]; 41.8% in [2]; 11.9% in assay [3]; 48.4% in assay [5]; 53% in assay [6]; 65.2% in assay [7]. Moreover, the growth in assay [9] was 19.7%; in [10] it was 12.7%.
Consider `O=C1/C(=C/c2ccc([N+](=O)[O-])o2)Oc2ccc(Cl)cc21`, for which the growth in assay [1] was -41.6% (active); in assay [2], -86.1% (active); in assay [3] it was -59.8% (active); in assay [4], -61% (active); in assay [5], 3.65% (active); in [6] it was 108%. The results for the growth in assay [7], in [9] and in assay [10] were -23.4% (active), -12.4% (active) and 5.52% (active), respectively.
With `CCN1C(=O)c2ccc3c4c(ccc(c24)C1=O)C(=O)N(CCCNCc1ccccc1OC)C3=O`, the growth is -91.6% (active) in assay [1]; -42.5% (active) in assay [2]; -28.3% (active) in assay [3]; -67.1% (active) in assay [4]; -11.4% (active) in [5]; -80.7% (active) in [6]. Moreover, the growth in [7] is -42.3% (active); in assay [9], -51.7% (active); in assay [10], -42% (active).
As to `O=C(Nc1ccc(OCc2nnc(-c3ccccc3)o2)c(F)c1)Nc1ccc(Cl)c(C(F)(F)F)c1`, the growth in assay [1] was 16.1%; in assay [2] it was -19% (active); in assay [3], 33.7%; in [4], 9.47% (active); in assay [5], 16.4%; in assay [6], 18%. For the same compound, the growth is 18.9% in assay [7], 13.7% in assay [9] and 0.0728% (active) in assay [10].
